This is part of a sample that, as a whole, favours compounds with a hit. Of some 79,000 tested, about 15% had one in any assay. Values without a mark were called inactive. The source made the active and inactive calls. No stated cut-off is given here; in the data, active means growth inhibition above about 70%; inactive means the rest.
Columns and labels:
[1] = NCI Yeast Anticancer Drug Screen. Data for the rad50 strain (AID 155);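 further: 0% = growth of vehicle-only cultures of the same strain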; conditions: S. cerevisiae rad50 strain growth inhibition, active compounds read high
Method in brief: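 Growth of the mutant yeast was measured after compound exposure and referenced to vehicle-treated cultures.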

[2] = NCI Yeast Anticancer Drug Screen. Data for the mec2-1 strain (AID 157); conditions: S. cerevisiae mec2-1 strain, active compounds read high
Method in brief: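 Strain: mec2-1 (DNA repair/cell cycle alteration). Compound exposure, then growth measured; inhibition expressed relative to vehicle.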

[3] = NCI Yeast Anticancer Drug Screen. Data for the sgs1 mgt1 strain (AID 161);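 further: 0% = growth of cultures given vehicle only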; conditions: S. cerevisiae sgs1 mgt1 strain, active compounds read high
Method in brief: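 Read-out: growth inhibition vs vehicle controls. Cells: mutant yeast strain deficient in DNA damage repair.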

[4] = NCI Yeast Anticancer Drug Screen. Data for the cln2 rad14 strain (AID 165);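 further: 0% = growth equal to vehicle treated cultures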; conditions: S. cerevisiae cln2 rad14 strain, active compounds read high
Method in brief: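 Compounds are applied to the cln2 rad14 yeast strain, and growth is then compared with that of vehicle-treated cultures to give inhibition.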

[5] = NCI Yeast Anticancer Drug Screen. Data for the bub3 strain (AID 167); conditions: S. cerevisiae bub3 mutant strain, active compounds read high
Method in brief: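 Whole-cell yeast assay. The mutant strain was incubated with compounds, and growth inhibition was determined by comparison with vehicle-treated cells.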

[6] = NCI Yeast Anticancer Drug Screen. Data for the mlh1 rad18 strain (AID 175); conditions: S. cerevisiae mlh1 rad18 strain growth inhibition, active compounds read high
Method in brief: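 Read-out is yeast growth inhibition, calculated against vehicle-only controls. The compound was applied to a strain engineered with DNA damage repair alterations.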

[7] = at 5.0 µM (retest, dose inferred, filed as 0.5)
[8] = at 50.0 µM (retest, dose inferred, filed as 5.0)

Row | SMILES | growth inhibition [1, 7] | growth inhibition [1, 8] | growth inhibition ([1]; at 50.0 µM) | growth inhibition [2, 7] | growth inhibition [2, 8] | growth inhibition ([2]; at 50.0 µM) | growth inhibition [3, 7] | growth inhibition [3, 8] | growth inhibition ([3]; at 50.0 µM) | growth inhibition [4, 7] | growth inhibition [4, 8] | growth inhibition ([4]; at 50.0 µM) | growth inhibition [5, 7] | growth inhibition [5, 8] | growth inhibition ([5]; at 50.0 µM) | growth inhibition [6, 7] | growth inhibition [6, 8] | growth inhibition ([6]; at 50.0 µM)
1 | CC12CCC(O)CC1CCC1C2CCC2(C)C1CC1CC(=O)OC12 (stereo not given) | 82% (active) | 98% (active) | 98.5% (active) | 58% | 98% (active) | 85.3% (active) | 83% (active) | 98% (active) | 99% (active) | 57% | 99% (active) | 98.8% (active) | 72% (active) | 98% (active) | 98.9% (active) | 85% (active) | 98% (active) | 97.2% (active)
2 | CC(=O)C(CN(C)C)C(c1ccccc1)c1c(O)c2ccccc2oc1=O (stereo not given) | 22% | 22% | 65.7% | 20% | 20% | 54.4% | 4% | 4% | 70.8% (active) | -4% | -4% | 64% | 13% | 13% | 59.6% | 17% | 17% | 64.2%
3 | CCC[CH2][Sn]1([CH2]CCC)[O]CC(CN(C)Cc2ccccc2)[O]1 (stereo not given) | 3% | 3% | 88.7% (active) | 12% | 12% | 90.1% (active) | -5% | -5% | 20.2% | -2% | -2% | 89.2% (active) | -1% | -1% | 87.5% (active) | 0% | 0% | 81.8% (active)
4 | Cc1ccc(N=P(c2ccccc2)(c2ccccc2)c2ccccc2)cc1.[I][Hg][I] | 99% (active) | 99% (active) | 94.7% (active) | 100% (active) | 100% (active) | 99.7% (active) | 100% (active) | 99% (active) | 98.9% (active) | 99% (active) | 99% (active) | 99% (active) | 99% (active) | 98% (active) | 98.3% (active) | 99% (active) | 99% (active) | 99.3% (active)
5 | CCC[CH2][Sn]1([CH2]CCC)[S]CC[N]1S(=O)(=O)c1ccc(C)cc1 | 79% (active) | 98% (active) | 91.8% (active) | 85% (active) | 99% (active) | 94% (active) | 77% (active) | 99% (active) | 92.6% (active) | 62% | 97% (active) | 91.5% (active) | 88% (active) | 98% (active) | 92.3% (active) | 88% (active) | 97% (active) | 92% (active)
